Records with an inconclusive call do not appear. A call without a number means that no potency is given here. Active and inactive are the calls of the source. Unless noted, calls follow the shape of the dose curve; as a rule, active = well fitted inhibition curve with a large enough effect; inconclusive = small, poorly fitted or top-dose-only effect; inactive = no such curve, though single readings can be large or run the other way.

The first test can be described thus: S16 Schwann cell PMP22 intronic element firefly luciferase assay (AID 624032). Also: nearly all actives have a fitted effect of over 30% in size. Also: potency is read from the fitted curve at half-maximal effect. To be noted: S16 rat Schwann cells, PMP22 element FLuc, 24 h; series mostly up to 57.5 µM. In a few lines: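 Rat S16 Schwann cells stably carrying firefly luciferase driven by a PMP22 intronic element, in 10% FBS, treated 24 h at 37 C. ONE-Glo luminescence normalized to PTC124 control and DMSO (0%); curves classed by r2, magnitude and activity.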
Consider `O=C1c2ccccc2C(=O)c2ccccc21`, for which the Potency entry is “inactive”. The same measure, in the same setting: the entry for `CCC(C)(C)c1ccc(O)cc1` is “inactive”; for `COP(=S)(OC)SCN1C(=O)c2ccccc2C1=O` it is “inactive”; for `NC(=O)CS(=O)C(c1ccccc1)c1ccccc1` (stereo not drawn) it is “inactive”. Same read-out and setting: the entry for `CC(C)(C)NCC(O)c1cc(Cl)c(N)c(C(F)(F)F)c1` (stereo not drawn) is “inactive”. On to `Nc1nc(N)nc(NC2CC2)n1`, for which the Potency result was “inactive”. Regarding `CN1C(=O)NC(=O)C(C)(C2=CCCCC2)C1=O` (stereo not drawn), the Potency result is “inactive”. Take `CCOP(=S)(OCC)Oc1ccc2c(C)c(Cl)c(=O)oc2c1`: the Potency is 8.09 µM (active). As to `CCC1(c2ccccc2)C(=O)N(COC)C(=O)N(COC)C1=O`, the Potency entry is “inactive”. In the case of `COP(=S)(OC)Oc1ccc(S(=O)(=O)N(C)C)cc1`, the Potency result is “inactive”.

In the case of `CN1C(=O)CC(=O)N(c2ccccc2)c2cc(Cl)ccc21`, the Potency result was “inactive”. Consider `NNc1ccccc1`, for which the Potency result is “inactive”. `CCC1(CC)C(=O)C=CNC1=O`: the Potency result is “inactive”. As to `O=C1CN=C(c2ccccc2)c2cc([N+](=O)[O-])ccc2N1`, the Potency entry is “inactive”.

A short description of the next test: S16 Schwann cell PMP22 intronic element beta-lactamase assay (AID 624044; calls by dose curve; also: nearly all actives have a fitted effect of over 15% in size). Conditions: S16 rat Schwann cells, PMP22 element beta-lactamase FRET, 24 h; series mostly up to 38.3 µM. A digest of the protocol:
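Rat S16 Schwann cells with beta-Lac driven by a PMP22 intronic element, compound-treated 24 h at 37 °C. LiveBLAzer FRET B/G read: 460 nm normalized to potassium clavulanate vs DMSO; 535 nm FRET as viability; concentration-effect curves classified.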
On to `COP(=S)(OC)SCN1C(=O)c2ccccc2C1=O`, for which the compound was classed as inactive.

In the case of `CCOP(=S)(OCC)Oc1ccc2c(C)c(Cl)c(=O)oc2c1`, the compound was called inactive. On the same count and under the same terms, next, `COP(=S)(OC)Oc1ccc(S(=O)(=O)N(C)C)cc1`: “inactive”; `O=C1CN=C(c2ccccc2)c2cc([N+](=O)[O-])ccc2N1`: “inactive”.

The record behind these values is PubChem BioAssay (NCATS).
